NCOA2 inhibitor = human SRC2 (NCOA2) inhibition; Q15596; HEK293 GAL4-SRC2 luciferase reporter, luminescence; AID 651957; inhibition, % at 9 µM; 0.17% of 370,000 active;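 active = inhibition above the mean inhibition of all tested compounds plus 3 SD, set per campaign, cut at about 52% in these data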
COUP-TFII inh = NR2F2 (human) inhibition, primary screen. P24468. 0.7% of 370,000 active. HEK293T NGFI-A luciferase reporter, luminescence. inhibition, % at 8.6 µM;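 active = inhibition above a per-plate cutoff, mean inhibition of test wells between control levels plus 3 SD, cut at about 38% in these data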;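 also: cells cotransfected with COUP-TFII expression vector driving the NGFI-A reporter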
SRC3 inh = inhibits human SRC3 coactivator; inhibition, % at 3.6 µM; HEK293 GAL4-SRC3 luciferase reporter, luminescence; 0.17% of 360,000 active; AID 588352; Q9Y6Q9;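 active = inhibition above a per-campaign cutoff, the mean of all compounds plus 3 SD, cut at about 60% in these data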;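 also: higher means less SRC3-driven luciferase light from the GAL4 reporter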
SRC1 inh = inhibits human SRC1 coactivator | Q15788 | HEK293 GAL4-SRC1 luciferase reporter, luminescence | inhibition, % at 3.6 µM | 0.12% of 360,000 active;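 active = inhibition above the campaign mean plus 3 SD, with each screening campaign given its own cutoff, cut at about 60% in these data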
NR5A2 inv ag = inverse agonists of human LRH-1 (NR5A2) | O00482 | AID 602396 | 0.13% of 360,000 active | inhibition, % at 3.6 µM | HEK293T StAR-luciferase reporter, LRH-1 transfected, 24 h;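 active = inhibition above the mean inhibition of all tested compounds plus 3 SD, cut at about 73% in these data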
GalR3 antag = blocks the human galanin receptor 3; inhibition, % at 3 µM; HEK293 GalR3-CNG cAMP membrane potential fluorescence; galR3 body fused to GalR1 C-terminus; AID 651719; 0.44% of 360,000 active; O60755;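 active = inhibition above the screen-wide average plus 3 SD, cut at about 13% in these data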;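 also: forskolin and galanin both at EC90 stimulate the cells; cAMP rise reported by CNG channel membrane potential dye signal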
Target sequence (O60755 1-299 limits assumed): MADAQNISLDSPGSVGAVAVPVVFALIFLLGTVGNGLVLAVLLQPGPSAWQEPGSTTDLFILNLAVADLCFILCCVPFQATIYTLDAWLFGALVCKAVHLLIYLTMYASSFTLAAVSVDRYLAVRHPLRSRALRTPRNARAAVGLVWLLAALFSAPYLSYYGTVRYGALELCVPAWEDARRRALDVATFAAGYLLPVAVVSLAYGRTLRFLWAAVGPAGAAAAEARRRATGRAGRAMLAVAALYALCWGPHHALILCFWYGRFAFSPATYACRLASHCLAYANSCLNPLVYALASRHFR
Gal4-VP16 ctr = VP16 inhibition counter-screen for COUP-TFII; AID 687007; 25% of 2,500 active; inhibition, % at 8.5 µM; HEK293 Gal4-VP16 luciferase reporter, luminescence; shares compounds with COUP-TFII inh; in the data active = inhibition above about 13%
COUP-TFII conf = confirmation of human COUP-TFII (NR2F2) inhibitors. shares compounds with COUP-TFII inh. HEK293 NGFI-A luciferase reporter, luminescence. inhibition, % at 8.5 µM. 45% of 2,500 active. AID 687008;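 active = mean inhibition over three repeats above a set limit taken from the earlier primary screen, cut at about 38% in these data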
Hits are given with their value; . = inactive; / = not tested or not shown. Compounds with a hit are over-represented: about 1.1% of the library has one in this group of screens.

SMILES	NCOA2 inhibitor	COUP-TFII inh	SRC3 inh	SRC1 inh	NR5A2 inv ag	GalR3 antag	Gal4-VP16 ctr	COUP-TFII conf
CCOC(=O)C1CCN(C(c2cccnc2)c2c(NC(=O)c3ccco3)sc(C)c2C)CC1 (stereo not drawn)	.	69.6	.	.	.	.	.	39.1
CC(C)CC(CCOCCO)NC(=O)OCc1ccccc1[N+](=O)[O-] (stereo not drawn)	/	.	/	/	/	/	/	/
NC(Cc1ccc(O)cc1)C(=O)NN=Cc1ccccc1O (stereo not drawn)	.	.	/	/	/	.	/	/
C=CCN(CC#Cc1ccccc1)CC=C	.	.	/	/	/	/	/	/
CN(C)S(=O)(=O)Oc1ccc(C(=O)Nc2cccc(Cl)c2)cc1	.	.	.	.	.	.	/	/
O=[N+]([O-])c1cccc2[nH]c(CNc3nc(N4CCOCC4)nc4c3ncn4-c3ccsc3)nc12	/	66.7	/	/	/	/	25.2	40.8
C=CC(=O)N1C/C(=C/c2ccccc2)C(=O)/C(=C\c2ccccc2)C1	67	98	.	.	.	.	71	101
O=C(CN1CCN(c2nc(-c3ccccc3)cs2)CC1)Nc1ccc(Cl)c(Cl)c1	.	.	/	/	/	/	/	/
CCn1c(SCC(=O)c2[nH]c(C)c(C(C)=O)c2C)nnc1-c1cccs1	.	52	.	.	.	.	.	.
CN(C)c1ccc(N=Nc2nc3ccccc3n2C)cc1	.	61	.	.	.	.	.	.
COc1cc(/C=N/NC(N)=S)ccc1OCC(=O)Nc1ccc(C)c(C)c1	.	.	.	.	.	.	/	/
Cc1cc(C(C)(C)C)cc(C)c1C[n+]1ccc2ccccc2c1	.	66	.	.	.	.	27	55
COCCN(C[C@@H]1[C@H](c2ccccc2)[C@H](CO)N1c1nc(C)c(C)s1)S(=O)(=O)c1ccccc1[N+](=O)[O-]	.	.	/	/	/	/	/	/
CCCOc1ncnc2c1[nH]c1ccccc12	.	40	.	.	.	.	.	.
Nc1nc(=O)n(C2OC(CO)C(O)C2O)cc1F (stereo not drawn)	.	.	.	.	.	.	/	/
CCOC(=O)C1CCCCN1C(=O)CCc1c(C)nc2cc(-c3ccccc3)nn2c1C (stereo not drawn)	70	52	.	.	.	.	.	.
COc1ccc(NS(=O)(=O)c2ccc(-c3coc(C)n3)cc2)cc1	.	.	.	.	.	.	/	/
CC(=O)N(Cc1ccccc1)c1nccs1	.	.	/	/	/	.	/	/
O=C(O)c1cccc(CSc2nnc(-c3ccc(Cl)cc3)o2)c1	55	40	.	.	.	.	37	.
COc1ccc2[nH]cc(C(C)c3c[nH]c4ccccc34)c2c1 (stereo not drawn)	.	.	/	/	/	/	/	/
CN(c1cccc(Cl)c1)S(=O)(=O)c1cccc(C(=O)Nc2nc3ccccc3[nH]2)c1	.	42	.	.	.	.	.	.
O=C(O)CCCc1ccc2c(c1)CCc1ccccc1-2	74	75	.	.	.	.	57	49
Cc1nnc(SCC(=O)N2CCC(c3noc4ccc(F)cc34)CC2)s1	.	49.4	63.2	62.3	.	.	.	.
COc1ccc(CC2(CO)CCN(Cc3ccc(NC(C)=O)cc3)CC2)cc1	.	.	.	.	.	.	/	/
CCN(CC)S(=O)(=O)c1cccc(NC(=O)c2ccc(Br)cc2)c1	.	39	.	.	.	.	.	.
O=C(CCCSc1ccccc1)Nc1ccc(Cl)c(S(=O)(=O)N2CCOCC2)c1	.	40	.	.	.	.	.	.
Cc1nn(C)c(C)c1/C=C(/C(=O)C(C)(C)C)n1cncn1	.	.	.	.	.	.	/	/
O=C(CCCc1nc(-c2ccccc2Cl)no1)NC1CCCC1	90	73	63	.	.	.	.	.
Cc1nc(NCc2ccccn2)c2ccccc2n1	.	43.0	.	.	.	.	.	.

Screening results: PubChem BioAssay, The Scripps Research Institute Molecular Screening Center
